# Screening results: PubChem, several laboratories
# An excerpt weighted towards active compounds, which were near 0.69% of everything screened.
# PfHsp90 yeast 2 – growth inhibition of PfHsp90-expressing yeast, primary screen, antimalarial PfHsp90 inhibitor project, S. cerevisiae, BacTiter-Glo luminescence, single point, set 2; 310,000 compounds, 0.32% hits; inhibition, % at 9.4 µM; BacTiter-Glo ATP, 48 h; yeast lacking PDR1 and PDR3 efflux regulators;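 active means every replicate shows inhibition above about 80%, whatever the replicate mean, limit read from the data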;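 further: 0% = DMSO neutral controls and 100% = 20 µM radicicol positive controls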
# Tat transport – E. coli Tat export inhibitors, primary screen, MC4100, TorA-mCherry reporter, fluorescence, single point | inhibition, % at 10 µM | 340,000 compounds, 0.036% hits | AID 488895, 2010;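 active means mean replicate inhibition at least 50% and at least half of replicates individually reaching 50%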;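 further: exported cargo escapes ClpAP degradation while cytoplasmic cargo is degraded and loses fluorescence; 0% = median of neutral control wells and 100% = median of NaSCN control wells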
# E coli growth-1 – E. coli V3065 growth inhibition, primary screen, counter-screen for AddAB inhibitor project, absorbance, OD600; 18 h; inhibition, % at 11.9 µM; 330,000 compounds, 0.27% hits;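 active means inhibition above the campaign's mean inhibition across all tested compounds plus 3 SD, cut at about 9.9% in these data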;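 further: uninfected addAB+ strain grown without phage in ampicillin broth; 0% = DMSO wells and 100% = ciprofloxacin 0.95 µg/ml wells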
# phage Ecoli inh – growth loss of phage-infected E. coli, primary screen, RecBCD inhibitor project, absorbance, with phage, HTS | 360,000 compounds, 0.26% hits | AID 651602, 2012 | inhibition, % at 11.9 µM; in the data active means inhibition above about 11%
# AddAB inh – growth inhibition of E. coli expressing H. pylori AddAB, primary screen, AddAB inhibitor project, absorbance; inhibition, % at 11.9 µM; 330,000 compounds, 0.29% hits; AID 435030, 2010; in the data active means inhibition above about 12%;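 further: 0% = vehicle wells of infected cells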
# E coli growth-2 – E. coli growth inhibition, primary screen, OD600; Escherichia coli growth, 23 h; hits give low values; OD600 absorbance (no concentration beside the values); 330,000 compounds, 0.21% hits; AID 1053175, 2014;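 active means OD600 absorbance below the run mean of sample wells minus 3.6 SD, in any replicate, cut at about 0.56 in these data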
# RecBCD conf – growth loss of phage-infected RecBCD+ E. coli, confirmation, RecBCD inhibitor project, absorbance, E. coli V66, T4 gene 2 phage; shares compounds with phage Ecoli inh; E. coli V66 + T4 2- phage, growth OD; inhibition, % at 11.9 µM; 890 compounds, 45% hits; AID 651982, 2013;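 active means mean inhibition over triplicates exceeding the hit threshold derived in the original primary screen, cut at about 11% in these data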
# Ecoli viability – E. coli viability inhibition, counter-screen for RecBCD inhibitor project, absorbance, high throughput | shares compounds with phage Ecoli inh | absorbance (OD) growth | inhibition, % at 11.9 µM | 890 compounds, 29% hits | AID 651983, 2013; in the data active means inhibition above about 20%;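 further: E. coli strain V66 grown with compound alone and no phage infection; 0% = bacteria with DMSO vehicle only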
# AddAB phage OD – growth loss of phage-infected AddAB-carrying E. coli, confirmation, counter-screen for RecBCD inhibitor project, absorbance, E. coli V3065, T4 phage; 890 compounds, 45% hits; E. coli expressing H. pylori AddAB + T4 phage, OD growth; gene 2 mutant T4, recBCD-deleted host; shares compounds with phage Ecoli inh; inhibition, % at 11.9 µM;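 active means mean inhibition above the solvent-only control wells' mean plus 3 SD, cut at about 22% in these data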;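 further: higher means less bacterial growth from phage killing when AddAB is blocked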
# Active calls of the source: *; nt = no result given.
SMILES,PfHsp90 yeast 2,Tat transport,E coli growth-1,phage Ecoli inh,AddAB inh,E coli growth-2,RecBCD conf,Ecoli viability,AddAB phage OD
Cc1cc(C)nc(SCC(=O)Nc2ccc(N3CCOCC3)cc2)n1,10,-2,1,3,5,0.68,nt,nt,nt
NC(=S)NN=Cc1nccc2c(C(F)(F)C(F)(F)C(F)(F)F)cccc12,nt,nt,nt,15*,nt,nt,3,3,20
Cc1ccnc(NC(c2ccccc2)c2ccc3cccnc3c2O)c1 (configuration not stated),-32,-3,nt,17*,nt,0.72,9,14,15
CO/N=C(\C(=O)N[C@@H]1C(=O)N2C(C(=O)O)=C(COC(N)=O)CS[C@H]12)c1ccco1,14,1,0,63*,-3,nt,93*,98*,81*
COc1ccc(CNC(=O)C2CC=CC3CCN(Cc4ccccc4)C(=O)C32)cc1 (configuration not stated),nt,nt,nt,nt,nt,0.66,nt,nt,nt
S=C(NCc1ccccn1)NN=Cc1ccccn1,-8,0,nt,18*,nt,nt,14*,16,16
COc1cc(-c2nnc(COC(=O)c3ccc([N+](=O)[O-])o3)o2)cc(OC)c1OC,nt,nt,nt,12*,nt,nt,-2,0,14
Cc1ccc(NCCN(C)C)c2c(=O)c3cc(O)ccc3sc12,29,-9,nt,1,nt,nt,nt,nt,nt
Cc1ccc(C=NNC(=O)c2ccc(-n3cccc3)cc2)o1,nt,nt,nt,nt,nt,0.72,nt,nt,nt
Cc1nccn1Cc1ccccc1,-13,7,2,100*,-1,0.7,0,1,0
CCC(=O)NC(c1cc(Cl)c2cccnc2c1O)C1CC1 (configuration not stated),4,5,11*,14*,8,0.68,3,5,7
NS(=O)(=O)c1ccc(NC(=S)Nc2ccc(S(=O)(=O)Nc3nccs3)cc2)cc1,nt,nt,nt,11*,nt,nt,3,3,8
CON=C(C(=O)NC1C(=O)N2C(C(=O)O)=C(CSc3nc(=O)c(=O)[nH]n3C)CSC12)c1csc(N)n1 (configuration not stated),-10,-22,nt,102*,nt,nt,102*,103*,103*
CCCOc1ccc(CNC(=O)c2ccc3nc(N4CCOCC4)sc3c2)cc1,-4,-12,-1,25*,-1,0.75,-1,0,4
Cc1ccc(S(=O)(=O)N2C(c3ccc(C(C)C)cc3)CC=C(C(=O)O)C2c2ccccc2)cc1 (configuration not stated),nt,nt,nt,nt,nt,0.69,nt,nt,nt
Cc1nnc(NS(=O)(=O)c2ccc(N)cc2)s1,-22,-2,5,12*,4,0.63,4,3,27*
COc1ccc(NC(=O)c2nc[nH]c2C(=O)NC(C)c2ccccc2)cc1 (configuration not stated),nt,nt,nt,nt,nt,0.69,nt,nt,nt
CC(CCc1ccco1)NC(=O)Cn1ncc2c(=O)oc3ccccc3c21 (configuration not stated),3,0,-2,99*,4,0.67,-4,-4,-4
COc1ccc2cc(C(c3nnnn3C3CCCCC3)N3CCCCCC3)c3nnnn3c2c1 (configuration not stated),-6,-6,0,0,0,0.73,nt,nt,nt
Cc1ccc2ccc(C(Nc3ccccc3)c3ccc(Cl)cc3)c(O)c2n1 (configuration not stated),nt,nt,nt,12*,nt,nt,1,3,2
COC(=O)c1ccc2c(c1O)C(=O)c1ccccc1C2=O,-102,-2,-4,0,0,0.69,nt,nt,nt
Cc1ccc2ccc(C(Nc3ccccc3)c3ccccc3)c(O)c2n1 (configuration not stated),nt,nt,nt,12*,nt,nt,3,5,12
COc1ccc(C=c2sc3n(c2=O)NC2(c4ccccc4)N(C)C(=O)N(C)C2(c2ccccc2)N=3)cc1 (configuration not stated),nt,nt,nt,nt,nt,0.75,nt,nt,nt
O=C(Cc1cnn(-c2ccccc2)c1)c1ccc(O)c(O)c1O,3,12,8,11*,12,0.64,2,5,10
Cn1cc(S(=O)(=O)N2CCc3ccccc32)cc1C(=O)NC1CCCCC1,-25,1,-1,98*,1,0.67,-4,-3,-4
SMILES,PfHsp90 yeast 2,Tat transport,E coli growth-1,phage Ecoli inh,AddAB inh,E coli growth-2,RecBCD conf,Ecoli viability,AddAB phage OD
CCOC(=O)C(C(=O)Nc1ccccc1Br)=C1NC(C)(C)Cc2ccccc21,nt,nt,nt,nt,nt,0.68,nt,nt,nt
O=C(Oc1c(Br)cc([N+](=O)[O-])cc1Br)c1cccnc1,-3,22,6,13*,10,0.48*,14*,17,18
O=C1c2ccccc2C(=O)c2c1ccc(O)c2O,13,-1,nt,15*,nt,nt,6,8,6
S=C(Nc1ccc(Oc2ccc(NC(=S)NC3CCCCC3)cc2)cc1)NC1CCCCC1,-56,2,5,0,4,0.68,nt,nt,nt
O=[N+]([O-])c1ccc(N2CCN(Cc3ccccc3)CC2)s1,12,7,-1,1,0,0.66,nt,nt,nt
O=C(/C(=C/c1ccc(Cl)cc1)c1nc2ccccc2[nH]1)c1cccs1,nt,0,-3,nt,-1,nt,nt,nt,nt
CCOC(=O)c1cn(-c2ccc([N+](=O)[O-])cc2)c2cc(Cl)c([N+](=O)[O-])cc2c1=O,-10,-3,3,4,2,0.64,nt,nt,nt
O=C(COc1ccc(-c2ccccc2)cc1)NN=Cc1cc(O)ccc1Br,nt,nt,nt,nt,nt,0.65,nt,nt,nt
O=C(N/N=C\c1ccc([N+](=O)[O-])o1)c1cncc(Br)c1,1,-19,5,3,9,nt,nt,nt,nt
NS(=O)(=O)c1ccc(CCNC(=O)CC(NC(=O)c2ccccc2Cl)c2ccccc2)cc1 (configuration not stated),-9,2,-2,15*,-2,0.67,-1,0,5
CC1Cc2ccccc2N1C(=O)CCn1c(=O)oc2ccccc21 (configuration not stated),6,10,0,99*,-1,0.66,-7,-7,-2
CC(C)(C)C1=CC(=Nc2ccccc2N)C=C(C(C)(C)C)C1=O,-24,5,1,4,1,0.71,nt,nt,nt
Cc1nccn1CCc1n[nH]c(=S)n1Cc1ccccc1,-13,4,1,2,2,0.63,nt,nt,nt
COc1ccc(C)cc1N=Nc1ccc(O)c2ncccc12,109*,-7,nt,18*,nt,0.73,6,8,19
Nc1nc2cc(Br)ccc2o1,-4,-16,nt,14*,nt,0.65,11*,11,28*
COC(=O)C1=C(C)N(Cc2ccccc2)C(=NCc2cc(OC)c(OC)c(OC)c2)NC1CCc1ccccc1 (configuration not stated),nt,nt,nt,nt,nt,0.7,nt,nt,nt
